Bioassay records deposited in PubChem BioAssay by several laboratories.
Most compounds without a hit are left out; they make up all but 4.5% or so of the library.
GDH-TPI counter-1: counter-screen for M. tuberculosis FBA inhibitors: GDH-TPI coupled enzymes. GDH-TPI coupled enzyme counterscreen, NADH absorbance. inhibition, % at 4.8 µM. 360,000 compounds, 1.2% hits. AID 588335; in the data active = inhibition above about 30%
PrP UTR inh: suppresses PrP 5' UTR mRNA reporter expression | 340,000 compounds, 0.35% hits | cell-based PrP 5' UTR mRNA reporter, plate reader | inhibition, % (test concentration not listed); in the data active = inhibition above about 52%
BJeLR lethal: BJeLR cell viability loss; BJeLR (HRASV12) viability, CellTiter-Glo ATP luminescence, 48 h; inhibition, % (test concentration not listed); 300,000 compounds, 0.17% hits; in the data active = inhibition above about 50%
Mtb FBA inh: Mtb fructose-bisphosphate aldolase inhibition. AID 588726. inhibition, % at 1 µM. P9WQA3. purified M. tuberculosis FBA, fluorescence read-out. 360,000 compounds, 2.3% hits
Target sequence (P9WQA3 whole entry, looked up): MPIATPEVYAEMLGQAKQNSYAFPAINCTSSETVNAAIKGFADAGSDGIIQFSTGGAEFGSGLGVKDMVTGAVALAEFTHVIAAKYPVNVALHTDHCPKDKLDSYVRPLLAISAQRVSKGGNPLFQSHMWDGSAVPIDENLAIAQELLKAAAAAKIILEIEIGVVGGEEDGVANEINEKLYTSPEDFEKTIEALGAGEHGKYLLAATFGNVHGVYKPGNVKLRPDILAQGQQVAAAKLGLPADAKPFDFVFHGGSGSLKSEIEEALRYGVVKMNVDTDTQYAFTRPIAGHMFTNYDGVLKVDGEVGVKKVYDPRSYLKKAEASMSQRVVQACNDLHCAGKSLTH
PrPC TRFRET: inhibitors of human cell surface prion protein PrPC; P04156; AID 720596; inhibition, % at 13.8 µM; 370,000 compounds, 0.43% hits; TR-FRET read-out; in the data active = inhibition above about 24%
PfHsp40 yeast: compounds rescuing yeast from Plasmodium falciparum HSP40 toxicity | growth rescue, % at 12.5 µM | S. cerevisiae expressing PfHsp40, growth rescue, ATP luminescence | 340,000 compounds, 0.68% hits | AID 504582; in the data active = growth rescue above about 28%, passing the limit was not always enough;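 also: yeast W303a lacking pdr1 and pdr3 grown in galactose medium; growth measured after three days at 30 °C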
Mtb FBA inh conf: confirmation of M. tuberculosis fructose-bisphosphate aldolase inhibitors | shares compounds with Mtb FBA inh | inhibition, % at 1 µM | purified M. tuberculosis FBA, fluorescence read-out | 5,600 compounds, 78% hits | AID 651616
GDH-TPI counter-2: GDH-TPI inhibition counter-screen for FBA inhibitors; shares compounds with Mtb FBA inh; GDH-TPI coupled enzyme counterscreen, fluorescence; inhibition, % at 1 µM; 5,600 compounds, 81% hits; in the data active = inhibition above about 10%
GDH-TPI DR: inhibits GDH-TPI coupling enzymes in dose response. IC50, µM. shares compounds with Mtb FBA inh. AID 652145. GDH-TPI coupled enzyme assay, fluorescence, artifact counterscreen. 170 compounds, 79% hits; call rule not given here
A number is an active result; n = inactive; x = no result shown; + = active, no number. Rule as the data show it, unless noted: active = inhibition above about 27%; inactive = the rest.

SMILES	GDH-TPI counter-1	PrP UTR inh	BJeLR lethal	Mtb FBA inh	PrPC TRFRET	PfHsp40 yeast	Mtb FBA inh conf	GDH-TPI counter-2	others
Cn1c(-c2cccc(F)c2)nc2c1c(=O)[nH]c(=O)n2Cc1ccccc1	n	n	n	28	n	n	n	n
CC(C)(C)c1ccc(-c2csc(N3CCC(C(N)=O)CC3)n2)cc1	x	x	x	x	n	x	x	x
COc1ccc(N2C(=O)CSC2c2cccc(F)c2)cc1 (stereo not given)	n	x	n	39.1	n	n	180.6	154.3
COC(=O)c1ccc2c(c1)c(C#Cc1ccccc1)c(-c1ccccc1)n2C	n	n	x	40	n	n	n	n
CCOC(=O)CNC(=O)c1ccccc1	n	n	n	n	n	n	x	x
O=C(Nc1ccccc1SCC1CSc2nc3ccccc3c(=O)n21)c1cccc(Cl)c1 (stereo not given)	n	n	n	59	n	n	85	79
CCCC1CCC2(CC1)CCC2OC(=O)Nc1cc(C)cc(C)c1 (stereo not given)	x	x	x	x	n	x	x	x
CCn1c(=O)c2cc(C(=O)N(C)CC(OC)OC)sc2c2ccccc21	n	n	n	35.2	n	x	+	+
O=C(Cn1ccc(C(F)(F)F)n1)N/N=C/c1ccc(N2CCOCC2)cc1	n	n	n	39.0	n	n	127.4	101.6
O=c1[nH]c(-c2ccc(O)cc2)nc2scc(-c3cccs3)c12	n	n	n	34.9	n	n	x	+
CC(C)(C)c1ccc(S(=O)(=O)N2CCCC2C(=O)N2CCN(c3ccccc3)CC2)cc1 (stereo not given)	x	x	x	x	n	x	x	x
CN(C)c1ccc(NC(=O)Cc2ccccc2)c2ccccc12	n	n	n	29	n	n	39	34
CC(NC(=O)C1CCN(CCOc2ccc(Cl)cc2)CC1)c1cccc2ccccc12 (stereo not given)	n	x	x	n	n	x	x	x
CC1CC(C)CN(C(=O)c2cc(-c3ccncc3)nc3ccccc23)C1 (stereo not given)	n	n	n	n	n	n	x	x
COc1ccccc1Sc1nc(-c2ccccn2)ncc1OC	n	n	n	n	n	n	x	x
N#CC1=C(O)C(c2ccccc2)n2c1nc(=O)c1ccccc12 (stereo not given)	n	n	n	85	n	n	137	129
CC(=O)C[C@H](O)CC(=O)[C@H]1OC(=O)CCCCCc2ccccc21	n	n	x	n	n	n	x	x
Cc1cccc(-c2nc(C#N)c(NCC3CCCO3)o2)c1 (stereo not given)	n	n	n	33.9	n	n	108.5	87.6
CSCC[C@H](NC(=O)c1ccc2ccccc2c1)C(=O)N1CCC2(CC1)NCCc1[nH]cnc12	n	n	n	n	n	n	x	x
CCc1ccc(-c2cc(C)no2)cc1S(=O)(=O)Nc1ccc(C)cn1	n	n	n	30.6	n	n	n	n
O=C1NC(=S)N/C1=C\c1cccnc1	n	n	n	n	n	n	x	x
CCOc1cc2c(C#N)c(N3CCNCC3)nc(N)c2c(N)n1	n	n	n	40.3	n	n	151.0	125.2
O=C(COc1ccc2c3c(c(=O)oc2c1)CCCC3)NCCCn1ccnc1	n	n	n	29	n	n	+	194
Cc1ccc(-c2c(NC(=O)Nc3ccccc3)nc3ncccn23)cc1	x	x	x	x	n	x	x	x
CCOC(=O)[C@]12CCCC3=C1N(CCC3)C(=O)[C@@H](CC(=O)N1CCCCC1)C2	x	x	x	x	n	x	x	x
SMILES	GDH-TPI counter-1	PrP UTR inh	BJeLR lethal	Mtb FBA inh	PrPC TRFRET	PfHsp40 yeast	Mtb FBA inh conf	GDH-TPI counter-2	others
Fc1ccc2cc(-c3ccccc3)ncc2c1	n	n	x	49	n	n	88	71
O=C(O)c1ccc(Nc2nc3ccccc3nc2NS(=O)(=O)c2ccc(F)cc2)cc1	32.8	n	n	45.8	n	n	+	156.4
COc1ccc(-c2c(-c3ccccc3)n(C)c3ccccc23)cc1	n	n	x	41	n	n	n	n
Cc1cccc(C2=NN(c3ccccc3)[C@H](CO)[C@H]2c2ccc(F)cc2)c1	n	n	x	63	n	n	91	61
COc1ccc(-c2cc(C(F)F)n3ncc(C(=O)N4CCN(C)CC4)c3n2)cc1	n	n	n	30	n	n	39	34
CCOC(=O)C1=CCN(S(=O)(=O)c2ccccc2F)C1c1ccccc1 (stereo not given)	x	x	x	n	n	x	x	x
CCC(CO)Nc1ncnc2c1cnn2-c1ccc(OC)cc1 (stereo not given)	n	n	n	30	n	n	63	52
COc1ccc(-n2c(SCC(=O)N(CC(C)C)CC(C)C)nnc2-c2ccncc2)cc1	x	x	x	x	n	x	x	x
O=c1cc(C(F)(F)F)[nH]c2ccc(C(F)(F)F)cc12	n	n	n	35.2	n	n	65.1	49.9
O=C(CCC(=O)N1CCN(C2c3ccccc3-c3ccccc32)CC1)Nc1nnc(C(F)(F)F)s1	x	x	x	x	n	x	x	x
O=C(NCCCN1CCOCC1)C(C(=O)NCCCN1CCOCC1)c1ncc(C(F)(F)F)cc1Cl	n	n	n	n	n	n	x	x
Fc1ccc(-c2nc3ccccc3[nH]2)cc1	n	n	n	n	n	n	x	x
Cc1ccnc(NC(=S)N2CC3CN(c4cccc(C(F)(F)F)c4)CC3C2)c1 (stereo not given)	x	x	x	x	n	x	x	x
COC(=O)[C@]12C[C@H](CC(=O)NCCCN3CCCC3=O)C(=O)N(Cc3ccco3)C1=C[C@H](C1CCCC1)O[C@@H]2C	x	x	x	x	n	x	x	x
CCn1c(=O)c2cc(C(=O)NCCOC)sc2c2ccccc21	n	n	n	51.1	n	n	57.0	42.5
COc1ccc(-c2cc(C(F)(F)F)n3nc(C(=O)NCCN4CCOCC4)cc3n2)cc1	n	n	n	39.2	n	n	n	n
O=C(Nc1ccc(Cl)cc1)O[C@@H]1CC[C@@]23CCCN2C(=O)CCC[C@H]3C1	x	x	x	x	n	x	x	x
CC(=O)c1ccc(NC(=S)Nc2cccc3ccccc23)cc1	n	n	n	53.4	n	n	75.6	60.2
N#CCC[C@H]1CC[C@]2(CCCN(C(=O)C3CCCCC3)C2)O1	x	x	x	x	n	x	x	x
CCCc1cc(=O)oc2cc(C)cc(OC(C)C(=O)NCc3ccccn3)c12 (stereo not given)	n	n	n	64.8	n	n	+	+
Cc1ccc2ccc(C#N)cc2c1O	n	x	x	35.6	n	x	+	+
CCc1nc2ccc(C(=O)Nc3ccc4c(c3)OCC(=O)N4)cn2c1N(C)Cc1nccn1C	n	x	x	n	n	x	x	x
COc1ccccc1C(=O)NCCCNc1nc2cc(C)cc(C)c2cc1C#N	n	x	x	42.5	n	x	+	145.7
CCOC(=O)C1=CCN(S(=O)(=O)c2ccccc2C)C1c1ccc(F)cc1 (stereo not given)	x	x	x	n	n	x	x	x
